Source: PubChem BioAssay (NCATS)
Results filed as inconclusive are left out. Where a call stands in place of a potency, no number is given. Calls of active or inactive are those of the source. The call rests on the fitted dose curve; in most records, active means well fitted cell-killing curve with a large enough effect; inconclusive means small, poorly fitted or top-dose-only effect, or effect the other way; inactive means no such curve, though single readings can be large or run the other way.

assay: Quantitative High-Throughput drug screen in 47 multiple myeloma cell lines against the NCATS MIPE library collection: L363_DSMZ cell viability assay (AID 1918984); settings: L363 myeloma viability, CellTiter-Glo ATP luminescence, 48 h; series mostly up to 45.8 µM; further: nearly all actives have a fitted effect of over 40% in size
Source text: PI: Beverly A. Mock Ph.D.
Laboratory of Cancer Biology and Genetics,
Center for Cancer Research, National Cancer Institute,
National Institute of Health, Bethesda, Maryland
Drug resistance and disease progression are common in multiple myeloma (MM) patients, underscoring the need for new therapeutic combinations. […] We hypothesized that effective combinations would reduce MYC expression and enhance p16 activity. […] These preclinical data identify potentially useful drug combinations for evaluation in drug-resistant MM and reveal potential mechanisms of combined drug sensitivity.
Described herein is the primary MIPE qHTS used to cherrypick compounds. Validated compounds were then further tested for potential synergistic activiy.
[1] Peat TJ, Gaikwad SM, Dubois W, Gyabaah-Kessie N, Zhang S, Gorjifard S, Phyo Z, Andres M, Hughitt VK, Simpson RM, Miller MA, Girvin AT, Taylor A, Williams D, D'Antonio N, Zhang Y, Rajagopalan A, Flietner E, Wilson K, Zhang X, Shinn P, Klumpp-Thomas C, McKnight C, Itkin Z, Chen L, Kazandijian D, Zhang J, Michalowski AM, Simmons JK, Keats J, Thomas CJ, Mock BA. Drug combinations identified by high-throughput screening promote cell cycle transition and upregulate Smad pathways in myeloma. Cancer Lett. 2023 Aug 1;568:216284. doi: 10.1016/j.canlet.2023.216284. Epub 2023 Jun 24. PMID: 37356470; PMCID: PMC10408729.
SEQUENCE No. (e.g., 1, 2, 3, etc.); […] (e.g., Cells, Incubation, Reagent, etc.); VALUE and DESCRIPTION.
1; Cells; 5 uL; white, solid bottom 1536-well Greiner assay plate.
2; Compounds; 23 nL; Kalypsis pin tool (Wako USA) equipped with a 1536-well pin head to transfer to the assay plates.
3; Incubation; 48 hours; 37C incubation.
4; Reagent;5uL; CellTiter Glo (Promega).
5; Detector; 425V; Luminescence; Viewlux PerkinElmer.
NOTES (numbers refer to Sequence numbers above)
1. The cell-based screening methods employed in this study were like those previously published. Briefly, the corresponding myeloma cell lines were screened in 1,536-well plates with 500 cells, 5-uL per well for inhibition of cell viability (assessed by measuring ATP levels with CellTiterGlo).
2. NCATS MIPE 4.0 library of approved and investigational drugs were added using the Kalypsis pin tool. Wells treated with DMSO only for 100% viability and media only for 0% viability were used as controls.
3. The assay plates were covered and incubated for 48 hours in a 37C, 5% CO2 incubator with controlled humidity.
4. After 48 hours, CellTilter-GloTM luminescent substrate mix (Promega) reagent was added to the assay plate and plates we incubated for 5 min at room temperature.
5. Signal was measured as median relative luminescence units on a ViewLux (PerkinElmer) multiplate reader.
[1] Heske CM, Davis MI, Baumgart JT, Wilson K, Gormally MV, Chen L, Zhang X, Ceribelli M, Duveau DY, Guha R, Ferrer M, Arnaldez FI, Ji J, Tran HL, Zhang Y, Mendoza A, Helman LJ, Thomas CJ. Matrix Screen Identifies Synergistic Combination of PARP Inhibitors and Nicotinamide Phosphoribosyltransferase (NAMPT) Inhibitors in Ewing Sarcoma. Clin Cancer Res. 2017 Dec 1;23(23):7301-7311. doi: 10.1158/1078-0432.CCR-17-1121. Epub 2017 Sep 12. PMID: 28899971; PMCID: PMC6636827.
Potency means the concentration at half of the fitted maximal effect.

SMILES | Potency
c1ccc([C@H]2CN3CCSC3=N2)cc1 | inactive
CCCCNc1cc(C(=O)O)cc(S(N)(=O)=O)c1Oc1ccccc1 | inactive
O=C1CCc2cc(OCCCCc3nnnn3C3CCCCC3)ccc2N1 | inactive
CNC(=O)c1ccc(N2C(=S)N(c3ccc(C#N)c(C(F)(F)F)c3)C(=O)C2(C)C)cc1F | inactive
Nc1nc2ccc(OC(F)(F)F)cc2s1 | inactive
O=C(Nc1cccnc1)N1CCC(Cc2cccc(Oc3ccc(C(F)(F)F)cn3)c2)CC1 | 4.69 µM (active)
NS(=O)(=O)c1cc2c(cc1Cl)NC=NS2(=O)=O | inactive
CCc1cc(Nc2nccc(-c3c(-c4ccc(OC)c(C(=O)Nc5c(F)cccc5F)c4)nc4ccccn34)n2)c(OC)cc1N1CCC(N2CCN(S(C)(=O)=O)CC2)CC1 | 16.6 µM (active)
OCCn1cc(-c2cnc3nnn(Cc4ccc5ncccc5c4)c3n2)cn1 | inactive
CN(C)c1ccc(Nc2nc(N)n(C(=O)c3c(F)cccc3F)n2)cc1 | 20.9 µM (active)
Cc1cnc(Nc2ccc(OCCN3CCCC3)cc2)nc1Nc1cccc(S(=O)(=O)NC(C)(C)C)c1 | 0.296 µM (active)
COc1cc(Nc2ncc3c(n2)-c2ccc(Cl)cc2C(c2c(F)cccc2OC)=NC3)ccc1C(=O)O | inactive
CN(C)C(=O)c1ccc(S(=O)(=O)c2ccc(NC(=O)[C@@](C)(O)C(F)(F)F)c(Cl)c2)cc1 | 10.5 µM (active)
CCC(C)(C)C(=O)O[C@H]1C[C@@H](C)C=C2C=C[C@H](C)[C@H](CC[C@@H]3C[C@@H](O)CC(=O)O3)[C@H]21 | 13.2 µM (active)
CCN(CC)CCCC(C)Nc1ccnc2cc(Cl)ccc12 (stereo not given) | 0.935 µM (active)
COc1c(Cl)cc2c([nH]c3cnccc32)c1NC(=O)c1cccnc1C | 0.743 µM (active)
O=NN(CCCl)C(=O)NCCCl | inactive
O=C1[C@H](Cc2ccc(O)cc2)N2C(=O)CCN(C(=O)NCc3ccccc3)[C@H]2CN1Cc1cccc2ccccc12 | inactive
Cc1c(C)c2c(c(C)c1O)CCC(C)(COc1ccc(CC3SC(=O)NC3=O)cc1)O2 (stereo not given) | inactive
CC(=O)Oc1ccccc1C(=O)O | inactive

SMILES | Potency
O=c1n(CCCN2CCN(c3cccc(Cl)c3)CC2)nc2ccccn12 | inactive
Nc1nc2c(ncn2COCCO)c(=O)[nH]1 | inactive
O=C(O)COCCN1CCN(C(c2ccccc2)c2ccc(Cl)cc2)CC1 (stereo not given) | 0.296 µM (active)
OC(CN1CCC(Cc2ccc(F)cc2)CC1)c1ccc(Cl)cc1 (stereo not given) | inactive
CCOc1ccc(Cc2cc([C@@H]3O[C@H](CO)[C@@H](O)[C@H](O)[C@@H]3O)ccc2Cl)cc1 | 18.7 µM (active)
NCCCC(N)(C(=O)O)C(F)F (stereo not given) | 5.9 µM (active)
COCC(=O)NCC=Cc1ccc2ncnc(Nc3ccc(Oc4ccc(C)nc4)c(C)c3)c2c1 | 14.8 µM (active)
CC(C)(Sc1ccc(CCN(CCCCC2CCCCC2)C(=O)NC2CCCCC2)cc1)C(=O)O | inactive
COc1cc2nccc(Oc3ccc(NC(=O)NC4CC4)c(Cl)c3)c2cc1C(N)=O | inactive
NCCc1ccc(O)c(O)c1 | 23.5 µM (active)
CCc1cncnc1N1CCN(Cc2nc3ccc(C(F)(F)F)cc3[nH]2)CC1 | 5.26 µM (active)
NC(=O)c1cnccn1 | inactive
CNCc1ccc(-c2[nH]c3cc(F)cc4c3c2CCNC4=O)cc1 | inactive
Cc1cc(SCc2sc(-c3ccc(C(F)(F)F)cc3)nc2C)ccc1OCC(=O)O | inactive
O=c1[nH]c(-c2ccc(C(F)(F)F)cc2)nc2c1CSCC2 | inactive
Nc1nccc(-c2ccc3noc(-c4ccc(Cl)cc4)c3c2)n1 | inactive
Cc1[nH]c(=O)c(C#N)cc1-c1ccncc1 | inactive
CS(=O)(=O)c1ccc(C(=O)Nc2ccc(Cl)c(-c3ccccn3)c2)c(Cl)c1 | inactive
C#Cc1cccc(Nc2ncnc3cc(OCCOC)c(OCCOC)cc23)c1 | 1.48 µM (active)
Nc1ccc(S(=O)(=O)Nc2ccnn2-c2ccccc2)cc1 | inactive
